Many of the other results were omitted from the sample, so hits are more common in it than they were.
Sa growth 42C: S. aureus growth inhibition at 42 and 30 °C, primary screen, LtaS inhibitor project, RN4220, two temperatures. OD600, 20 h, 42 °C; stronger effect = lower value. relative growth, % (concentration not given with the values). 170,000 compounds, 0.53% hits;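 active means relative growth at most 50% at the other temperature and 20+ points below 30 °C, or under 10% at both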
Sa helicase inh: inhibitors of S. aureus replicative helicase, primary screen, biochemical, fluorescence unwinding readout; replicative DNA helicase (DnaC/DnaB), Staphylococcus aureus; purified S. aureus helicase, fluorescence unwinding assay; inhibition, % (test concentration not listed); 120,000 compounds, 0.05% hits; in the data active means inhibition above about 25%, passing the limit was not always enough;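 further: 0% = mean of negative control wells and 100% = mean of positive control wells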
* hit, by the source's call; . = no result shown.

SMILES | Sa growth 42C | Sa helicase inh
N#Cc1ccc(CSc2nc3ccc(Cl)cc3[nH]2)cc1 | 64.8 | 6.0
O=C(c1ccccc1Cl)N1CCN(c2ccc(N3CCCCCC3)nn2)CC1 | 108.2 | 7.0
COC(=O)c1cc(=O)n(-c2cc(Cl)cc(Cl)c2)[nH]1 | 13.4* | 40.0
O=C(NCc1cccnc1)c1ccc(Br)cc1 | . | 18.0
O=C(Nc1ccc2oc(-c3ccccc3)nc2c1)c1ccc(Br)cc1 | 127.1 | 24.0
CCN(CC)C(=O)c1csc(-c2ccccc2)c1-c1ccccc1 | 108.8 | 5.0
CCS(=O)(=O)C1=NN2C(=N)/C(=C\c3ccc(-c4ccccc4)o3)C(=O)N=C2S1 | 43.6* | -54.0
Cc1ccc(-c2cc(-c3ccccc3)no2)c(O)c1 | 98.1 | 8.0
CC(=O)Nc1ccc(OCC(O)CN2CCN(C(c3ccccc3)c3ccccc3)CC2)cc1 (stereo unspecified) | 73.6 | 8.0
CCOc1cccc(C2c3c(-c4cc(C)ccc4O)n[nH]c3C(=O)N2Cc2ccco2)c1 (stereo unspecified) | 35.5* | .
O=c1[nH]c(-c2ccccc2)cs1 | 90.3 | -15.0
Cc1c(C)c(C)c(C#CCO)c(C)c1C | 3.2* | -13.0
S=c1[nH]c(-c2ccccc2)cs1 | 16.3* | -7.0
CCC1CCCCN1C(=O)CSc1nc2c(c(=O)[nH]1)CCC2 (stereo unspecified) | 98.5 | -2.0
COc1ccc2c(c1)s/c(=N\NC(=S)NC(=O)CN1C(=O)CCC1=O)n2C | 0.5* | 4.0
O=C1C=CC(=O)N1c1cccc2ccccc12 | 91.0 | 10.0
COC(c1cccs1)c1c(C)[nH]c2ccccc12 (stereo unspecified) | 2.0* | -8.0
COC(=O)c1cccc(C(=O)OC)c1 | 78.0 | -15.0
Cc1oc2c(c1C(=O)N1CCCCC1)C(=O)c1ccccc1C2=O | 39.4 | -4.0
COc1ccc(CCNC(=O)Cn2cnc3c(cnn3-c3ccccc3)c2=O)cc1OC | 105.2 | 6.0
CC[n+]1c(/C=C/N(C)c2ccccc2)sc2ccc(OC)cc21 | -0.6* | 0.0
O=C(Cn1c(=O)n(-c2ccccc2)c(=O)c2c3c(sc21)CCC3)NCc1ccco1 | 94.8 | -7.0
O=C(Nc1ccccc1)Nc1c[nH]c2ccccc12 | 89.4 | -3.0
CCc1ccc(OC(=O)/C=C/c2ccco2)cc1 | 106.4 | -2.0
O=C(NCC(c1ccco1)N1CCc2ccccc21)Nc1ccccc1 (stereo unspecified) | 81.1 | 2.0
SMILES | Sa growth 42C | Sa helicase inh
O=C(Nc1ccc2[nH]ccc2c1)c1cccnc1Sc1ccccc1 | 129.9 | .
CC(C)n1c(SCC(N)=O)nc2ccccc21 | 105.2 | -8.0
CSc1nc2scc(-c3cccs3)c2c(=O)n1CC(C)C | 104.8 | 15.0
Cc1[nH]n(-c2nc3ccccc3[nH]2)c(=O)c1C1OC(=O)c2ccccc21 (stereo unspecified) | 45.7 | 11.0
Cc1cc(C)c2c(n1)SCC(=O)N2CCCC(=O)NCc1cccc(Br)c1 | 81.6 | 7.0
CCc1c(C)sc2c1CCN(Cc1cccc(F)c1)C2c1ccccc1 (stereo unspecified) | -1.3* | .
COCCn1c(SCC(=O)c2ccccc2)nnc1-c1ccccc1 | 99.8 | 8.0
CCn1c2ccccc2c2cc(C#N)ccc21 | 44.3* | 25.0
Cc1nc(-c2ccc3ccccc3c2)cs1 | . | -23.0
CN(CC1CCCO1)S(=O)(=O)c1ccc(C(=O)Nc2ccc3c(c2)C(=O)NC3=O)cc1 (stereo unspecified) | 95.7 | -9.0
Oc1c(C(c2ccc(C(F)(F)F)cc2)N2CCCC2)ccc2cccnc12 (stereo unspecified) | 1.1* | -13.0
COC(=O)CC1=C(C(=O)OC)C(c2cccnc2)C(C#N)=C(N)O1 (stereo unspecified) | 92.9 | 7.0
O=C(CCN1CCCCC1)c1ccccc1 | 93.7 | 2.0
O=c1cc(O)n(C2CCCC2)c(=S)[nH]1 | 97.3 | 11.0
S=c1nc(-c2cccs2)cn[nH]1 | 38.5* | -2.0
O=C(Nc1ccncc1)c1ccc(Oc2cc(Cl)cc(Cl)c2)o1 | 4.9* | .
CCOC(=O)/C(C#N)=N/Nc1ccc(SC(F)F)cc1 | 33.5 | 10.0
CCOC(=O)c1c(-c2cccs2)csc1NC(=O)c1ccccc1 | 113.9 | 6.0
CCCSC(=S)c1c(C)[nH]n(-c2ccc(C)cc2)c1=O | 122.8 | .
CCn1c(O)c(N=NC(=O)Nc2ccc(Cl)c(Cl)c2)c2ccccc21 | -0.8* | 13.0
C[n+]1ccc(/C=C\c2ccco2)c2ccccc21 | 3.2* | -25.0
COc1cccc(-c2nnc(NC(=O)c3ccc(S(=O)(=O)N(C)C)cc3)o2)c1 | 71.0 | 1.0
CCN(Cc1ccccc1)C(=O)CSc1nccc(=O)[nH]1 | 97.9 | 10.0
O=C(CCN1C(=O)c2ccccc2C1=O)Oc1cccc2cccnc12 | -0.6* | -8.0
Cc1ccc(NC(=O)c2ccc(CNS(=O)(=O)c3ccc4c(c3)C(C)(C)C(=O)N4C)cc2)cc1C | 126.8 | .
SMILES | Sa growth 42C | Sa helicase inh
CC1CCC(C(=O)NC(Cc2c[nH]c3ccccc23)C(=O)NC2CCCCC2C)CC1 (stereo unspecified) | 111.0 | 10.0
CC(C)c1ccc(C(C)N)cc1 (stereo unspecified) | 84.3 | -15.0
CN1CCN(CCCNc2nc(-c3ccccc3)no2)CC1 | 111.6 | -3.0
CCCCCN1C(C(=O)c2ccccc2)=C(OC(=O)CC)c2ccccc2S1(=O)=O | -0.5* | .
O=C(c1ccco1)N1CCN(C(=O)c2sc3ccccc3c2Cl)CC1 | 91.4 | .
Cc1cc(C)cc(OC(=O)c2cc(-c3ccc4c(c3)OCCO4)on2)c1 | 1.7* | .
CCCCCOc1ccc(C(=O)CCN2CCOCC2)cc1 | 12.7* | 8.0
Cc1ccc(N2CC(C(=O)N(C)Cc3c(F)cccc3Cl)CC2=O)cc1 (stereo unspecified) | 100.6 | 16.0
Ic1ccc(OCCCCn2ccnc2)cc1 | 1.3* | 10.0
CC(C)(C)c1ccc(S(=O)(=O)N2CCCCC2C(=O)O)cc1 (stereo unspecified) | 120.9 | 13.0
Cc1[nH]c2ccc(C(=O)NC3CC3)cc2c1C | 114.9 | 2.0
CSc1nn(-c2ccc(C(=O)OCC(=O)N(C)C)cc2)c(=S)s1 | 107.2 | 8.0
COC(=O)/C=c1\sc2nc3ccccc3n2c1=O | 111.3 | .
COc1ccc(N(Cc2ccccc2)C(=O)c2nc(SC)ncc2Cl)cc1 | 103.0 | .
CCCCn1c2ccccc2c2nnc(SCC(=O)N=C3NC(=O)CS3)nc21 | 90.4 | 8.0
CC1=C(C(=O)OC2CCCC2C)C(c2ccc(Cl)cc2)NC(=O)N1 (stereo unspecified) | 27.7* | 11.0
O=C(CCN1CCOCC1)c1ccc(Br)cc1 | -0.4* | 5.0
CCOC(=O)/C=C1\SCC(=O)N1CC(=O)NC1CCCc2ccccc21 (stereo unspecified) | 70.0 | -1.0
Cn1c2ccc(F)cc2c2nc3n(c(=O)c21)CCS3 | 96.1 | -3.0
NC(=O)c1ccccc1NC(=O)Nc1ccccc1 | 103.9 | 3.0
COC(=O)c1ccc2c(=O)[nH]c(COC(=O)c3ccc4c(c3)OCO4)nc2c1 | 96.6 | -9.0
CCCSC(=S)c1c(C)[nH]n(-c2ccccc2)c1=O | 0.2* | -7.0
O=C(Nc1c[nH]c2ccccc12)N1CCOCC1 | 3.5* | 2.0
